Data on eight compounds can be found in PubChem BioAssay.

For orientation: remaining activity means the signal under treatment as a percentage of the control signal. For orientation: inhibition means the relative decrease from the control value, in per cent. The term AC50 denotes the midpoint of the concentration-response curve, whichever way the signal moves. The term IC50 denotes the point on the concentration scale where inhibition reaches its midpoint.

Each structure is given as a SMILES string. “And” between values parts separate entries of the source, which are not always exact repeats. Equal values may be shown once. Inconclusive results are not listed. The source made the active and inactive calls. Unless noted, how the calls were made is not given here.

Test [1] deals with Aerobactin synthetase IucA (Klebsiella pneumoniae). As to the kind of experiment: inhibition of K. pneumoniae IucA enzyme – biochemical, Tocris library, absorbance (AID 1345561).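 Further: 100% = enzyme without compound and 0% = no enzyme.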 The following applies: purified IucA enzyme assay, absorbance (OD) read-out; stronger effect = lower value;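 tested at 8 µM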.
Test [2] in a line: viability loss with induced miR-34 in A549 – imaging, A549 dox-inducible miR-34, nuclei and caspase counts, primary screen (AID 1347080;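 active means compounds whose cell count with miR-34 switched on is under 0.7 times the count with it off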). The following applies: A549 miR-34 inducible, Hoechst nuclei count, 48 h.
Test [3] is described as follows: galactose survival enhancers in mitochondrial complex I cybrids – cell-based, galactose medium, ATP luminescence, primary screen (AID 1645843;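 active means z-score of at least 1.8 in each of two replicates, scored against plate mean and spread of sample wells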;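 further: positive z means more ATP and so rescue of galactose-driven cybrid death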). The following applies: complex I mutant cybrid cells, 72 h, stronger effect = higher value.
Test [4] can be described thus: compounds altering circadian rhythm period length – cell-based, LOPAC library, luminescence reporter (AID 2774).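 Further: values are relative to mean of DMSO wells on each plate.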 The settings on record: circadian reporter cells, at 7 µM, actives lie on both sides.
The subject of test [5] is Hepatitis C virus NS3 helicase. As to the kind of experiment: blockers of NS3h binding to ssDNA – biochemical, fluorescence polarization, LOPAC1280 library, primary screen (AID 687035; in the data active means inhibition above about 37%). The following applies: Purified HCV NS3 helicase, Cy5-dT15 ssDNA binding fluorescence polarization; stronger effect = higher value; concentration not given here. (Fluorescence polarisation rises when a labelled molecule tumbles more slowly, as on binding a larger partner.)

A short description of test [6]: compounds altering Cy5-DNA-NS3h complex signal – biochemical, LOPAC1280, artefact control for HCV NS3 helicase inhibitor project (AID 687037). The following applies: Cy5-DNA-NS3h complex fluorescence interference counterscreen.
A short description of test [7]: blockers of cellular phospholipid synthesis – cell-based, LOPAC library, screen 4, primary screen (AID 1347384). The following applies: animal cells, phospholipid biosynthesis inhibition screen; at 10 µM.
Test [8] has as its system Aerobactin synthetase IucA (Klebsiella pneumoniae, hypervirulent). The experiment in a line: biochemical IucA inhibition screen of LOPAC library by absorbance (AID 1346212).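 Further: 100% = no compound wells and 0% = no enzyme wells.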 The following applies: IucA enzyme assay, absorbance (OD) readout; stronger effect = lower value;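 tested at 8 µM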.
The nature of test [9]: viability loss in pontine glioma line – cell-based, SU-DIPG-XVII, MIPE5.0, CellTiter-Glo, qHTS, dose response (AID 1347060; cut-off not given, nearly all actives have AC50 up to about 26 µM;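 further: cells exposed to compound for 48 hours before viability readout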). The settings on record: CellTiter-Glo ATP luminescence. A general note: Cellular ATP, detected with luciferase, serves as a proxy for viable cell number.
Test [10] is described as follows: viability loss in pontine glioma line – cell-based, SU-DIPG-XIII, MIPE4.0, CellTiter-Glo, qHTS, dose response (AID 1347061; cut-off not given, nearly all actives have AC50 up to about 37 µM;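 further: cells exposed to compound for 48 hours before readout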). The following applies: CellTiter-Glo ATP luminescence.
Test [11] can be described thus: viability loss in pontine glioma line – cell-based, JHH-DIPG-1, MIPE4.0, CellTiter-Glo, qHTS, dose response (AID 1347062; cut-off not given, nearly all actives have AC50 up to about 27 µM). The settings on record: JHH-DIPG-1 viability, CellTiter-Glo ATP luminescence.
The nature of test [12]: viability loss in pontine glioma line – cell-based, SU-DIPG-IV, MIPE4.0, CellTiter-Glo, qHTS, dose response (AID 1347063; cut-off not given, nearly all actives have AC50 up to about 30 µM;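 further: compound exposure lasted 48 hours before the viability readout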). The settings on record: CellTiter-Glo ATP luminescence.
Test [13] in a line: viability loss in pontine glioma line – cell-based, SU-DIPG-XIII, MIPE5.0, CellTiter-Glo, qHTS, dose response (AID 1347064; cut-off not given, nearly all actives have AC50 up to about 23 µM;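 further: cells exposed to compound for 48 hours before the viability read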). The following applies: CellTiter-Glo ATP luminescence.
The nature of test [14]: viability loss in pontine glioma line – cell-based, SU-DIPG-XXV, MIPE5.0, CellTiter-Glo, qHTS, dose response (AID 1347065; cut-off not given, nearly all actives have AC50 up to about 26 µM;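 further: cells exposed to compound for 48 hours before ATP readout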). The settings on record: CellTiter-Glo ATP luminescence.
Test [15] is described as follows: growth inhibition of DIPG cells – cell-based, MIPE4.0 library, CellTiter-Glo luminescence, qHTS (AID 1347066; cut-off not given, nearly all actives have AC50 up to about 30 µM;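 further: cells exposed to compound for 48 hours before readout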). The settings on record: SU-DIPG-VI viability, CellTiter-Glo ATP luminescence.
Test [16] in a line: JHH-DIPG-1 glioma cell viability, MIPE5.0 library, CellTiter-Glo luminescence, qHTS (AID 1347067; cut-off not given, nearly all actives have AC50 up to about 26 µM;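 further: cells exposed to compound for 48 hours before readout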). The settings on record: JHH-DIPG-1 glioma viability, CellTiter-Glo ATP luminescence.
Test [17] in a line: growth inhibition of DIPG cells – cell-based, MIPE5.0 library, qHTS (AID 1347068; cut-off not given, nearly all actives have IC50 up to about 30 µM;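 further: cells exposed to compound for 48 hours before viability readout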). The settings on record: SU-DIPG-XXV viability.
The nature of test [18]: chitosan synthesis blockers in C. neoformans – flow cytometry, Cibacron Brilliant Red staining (AID 1347148).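 Further: compound exposure lasted three days at 37 degrees C.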 The settings on record: Cryptococcus neoformans chitosan, stronger effect = lower value; at 10 µM unless noted.
Setting [19] is: stronger effect = lower value, cell number ratio, induced over uninduced.
Where [20] appears, read: measured here: relative caspase fold change +Dox/-Dox.
[21] abbreviates: measured here: total cells with miR-34 induction, stronger effect = lower value.
Setting [22] is: measured here: total cells without miR-34 induction.

As for `CCC[C@@H]1CC2=CC(=O)CC[C@]2(C)[C@H]2CC[C@@]3(C)[C@@H](CC[C@@]3(O)CCC(=O)O)[C@H]12`, in [1], the remaining activity is 116% (inactive). Further, the fold change in [2] (setting [19]) was 0.926 (inactive); in test [2] (setting [20]) it was 0.977. For the same compound, the cell count in [2] (setting [21]) was 7340; in [2] (setting [22]) it was 7920. Besides, in [3], the z-score is 0.06 (inactive).

Take `CCCN(CCC)C1CCc2ccc(O)cc2C1` (stereo unspecified): the period change in [4] was 0.255 h (inactive). In [5], the inhibition was -4% (inactive). The fluorescence ratio (interference) in test [6] is 1 (inactive). In [1], the remaining activity was 121% (inactive). Moreover, the fold change in test [2] (stronger effect = lower value) was 0.974 (inactive) and 1.05 (inactive); in [2] (setting [20]) it was 0.963 and 0.686. The cell count in test [2] (setting [21]) was 10200 and 7960; in test [2] (setting [22]), 10500 and 7600. Besides, the result in test [7] was inactive. In addition, the z-score in test [3] is -0.285 (inactive) and -0.13 (inactive).

Turning to `O=c1ccc2[nH]cc(C3=CCNCC3)c2[nH]1`, the remaining activity in test [1] was 123% (inactive). In addition, the fold change in [2] (stronger effect = lower value) is 0.986 (inactive); in test [2] (setting [19]) it was 0.934 (inactive); in [2] (setting [20]) it was 2.8 and 0.965. The cell count in test [2] (setting [21]) is 10100 and 7840; in [2] (setting [22]), 10200 and 8390. Also, the result in [7] was inactive. In addition, in test [3], the z-score was 0.725 (inactive) and 0.015 (inactive).

Turning to `C=CCN1CC[C@]23c4c5ccc(O)c4O[C@H]2/C(=N/NC(=O)c2ccccc2)CC[C@@]3(O)[C@H]1C5`, the period change in [4] was 0.215 h (inactive). Also, the remaining activity in test [1] is 115% (inactive); in test [8], 116% (inactive). Also, the fold change is 0.994 (inactive) in test [2] (stronger effect = lower value) and 0.667 in [2] (setting [20]). Also, the cell count stood at 9120 in [2] (setting [21]) and 9170 in [2] (setting [22]). For the same compound, the z-score in test [3] is -0.33 (inactive).

Regarding `C[C@H]1CCC/C=C/C2C[C@H](O)C[C@H]2[C@H](O)/C=C/C(=O)O1` (stereo partly specified), the remaining activity in [1] is 129% (inactive). Besides, the AC50 was 66.1 nM (active) in test [9], 235 nM (active) in test [13], 263 nM (active) in test [14] and 235 nM (active) in [16]. For the same compound, the outcome in test [10], in test [11], in [12] and in [15] was inactive. The concentration for half-maximal inhibition (IC50) in [17] was 209 nM (active). Further, the fold change in test [2] (stronger effect = lower value) is 1.05 (inactive) and 1.09 (inactive); in [2] (setting [20]), 1.17 and 1.67. Moreover, the cell count was 2000 and 1470 in test [2] (setting [21]); 1910 and 1340 in test [2] (setting [22]). The fold fluorescence in [18] is 10.7 [at 178.3 µM] (inactive). Besides, the z-score in test [3] was -0.56 (inactive).

For `CCc1cccc(CC)c1NC1=NCCN1`, in test [1], the remaining activity is 115% (inactive). Besides, the results for the fold change in [2] (setting [19]) and in test [2] (setting [20]) were 0.952 (inactive) and 1.79, respectively. In addition, the cell count in test [2] (setting [21]) stood at 8430; in test [2] (setting [22]) it was 8850. The z-score in [3] is -0.02 (inactive).

Regarding `c1ccc(CCCCN2CCC(c3ccccc3)CC2)cc1`, in test [1], the remaining activity is 90.6% (inactive). The results for the fold change in test [2] (setting [19]) and in test [2] (setting [20]) were 0.976 (inactive) and 1.02, respectively. The values for the cell count in test [2] (setting [21]) and in [2] (setting [22]) were 8670 and 8890, respectively. Moreover, in test [3], the z-score is 0.375 (inactive).

For `CCC(Oc1ccc(Cl)cc1)C(=O)OC1CC2CCC(C1)N2C` (stereo unspecified), the remaining activity in test [1] is 88.1% (inactive). Moreover, the fold change is 0.91 (inactive) in [2] (setting [19]) and 1.03 in test [2] (setting [20]). Further, the figures for the cell count in test [2] (setting [21]) and in test [2] (setting [22]) were 8430 and 9270, respectively. Also, the z-score in [3] was -0.285 (inactive).
